Common to all, as to set-up: scale not given: direction of the effect not stated beside the values
Experiment [1] concerns the target Protein translocase subunit SecA (Escherichia coli (strain K12)) (UniProt P10408). In words: Assay to Identify E. coli SecA ATPase Inhibitors. Type of experiment: functional. The note with it: 30 µM.
Experiment [2] has as its target T1, Ubiquitin-activating enzyme e1, putative (Leishmania donovani (strain BPK282A1)) (UniProt E9BSI1).
T1 sequence (whole entry): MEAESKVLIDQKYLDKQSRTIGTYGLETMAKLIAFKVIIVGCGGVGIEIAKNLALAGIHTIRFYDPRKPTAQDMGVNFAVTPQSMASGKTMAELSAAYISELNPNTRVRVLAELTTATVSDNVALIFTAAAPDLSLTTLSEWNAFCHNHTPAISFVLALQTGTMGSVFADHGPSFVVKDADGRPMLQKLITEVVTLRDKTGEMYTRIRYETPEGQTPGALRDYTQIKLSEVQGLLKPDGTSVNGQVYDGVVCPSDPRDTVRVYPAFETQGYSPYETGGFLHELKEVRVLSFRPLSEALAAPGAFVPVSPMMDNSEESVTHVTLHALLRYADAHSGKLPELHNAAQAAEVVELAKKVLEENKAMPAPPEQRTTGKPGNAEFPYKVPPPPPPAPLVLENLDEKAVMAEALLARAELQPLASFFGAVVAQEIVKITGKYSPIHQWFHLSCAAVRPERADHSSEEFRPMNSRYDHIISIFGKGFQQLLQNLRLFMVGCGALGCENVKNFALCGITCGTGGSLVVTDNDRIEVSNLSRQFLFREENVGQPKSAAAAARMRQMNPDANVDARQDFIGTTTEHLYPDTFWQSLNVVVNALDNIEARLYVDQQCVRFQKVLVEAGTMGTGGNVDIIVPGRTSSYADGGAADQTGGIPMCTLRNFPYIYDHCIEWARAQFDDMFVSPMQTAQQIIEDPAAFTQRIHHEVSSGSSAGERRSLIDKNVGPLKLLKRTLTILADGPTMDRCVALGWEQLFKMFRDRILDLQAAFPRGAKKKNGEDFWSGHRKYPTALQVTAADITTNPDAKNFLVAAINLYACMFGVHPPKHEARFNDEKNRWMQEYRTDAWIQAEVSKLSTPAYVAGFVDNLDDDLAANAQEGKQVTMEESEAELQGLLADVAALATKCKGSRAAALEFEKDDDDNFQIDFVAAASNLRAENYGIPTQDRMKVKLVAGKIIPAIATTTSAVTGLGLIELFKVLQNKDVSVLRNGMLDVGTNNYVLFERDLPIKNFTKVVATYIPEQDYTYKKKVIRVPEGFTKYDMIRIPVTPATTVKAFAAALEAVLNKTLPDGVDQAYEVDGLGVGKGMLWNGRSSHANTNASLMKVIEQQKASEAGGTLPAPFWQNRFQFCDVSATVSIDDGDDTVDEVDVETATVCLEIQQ
In words: Leishmania donovani Ubiquitin Activating Enzyme (LdE1). In kind it is functional. Particulars: 30 µM.

Experiment [3] addresses AMP-activated protein kinase, AMPK (Homo sapiens) (UniProt P54646+O43741+P54619+Q9UGJ0+Q9Y478+Q13131+Q9UGI9). In words: AMP-dependent Kinase enzyme assay. An in vitro enzyme assay that detects ADP turnover that is directly proportional to AMPK activity. This uses naive AMPK that is activated during the assay with MK-8722. Type of experiment: functional. The note with it: 30 µM.

Experiment [4] concerns the target Sialic acid-binding Ig-like lectin 9 (Homo sapiens) (UniProt Q9Y336). Description: Hs-Siglec9 ALPHAscreen SOP 20170721. The note with it: 10 µM. For orientation: Bead proximity is the source of the signal in Alpha formats.
The test system of the next experiment is Trypanosoma cruzi. In words: Trypanosoma cruzi phosphomannomutase and mannose-1-phosphate guanylyltransferase assay. Type of experiment: functional. The note with it: 10 µM.
In experiment [5] the target is T2, Arginase-2, mitochondrial (Homo sapiens) (UniProt P78540).
T2 sequence (whole entry): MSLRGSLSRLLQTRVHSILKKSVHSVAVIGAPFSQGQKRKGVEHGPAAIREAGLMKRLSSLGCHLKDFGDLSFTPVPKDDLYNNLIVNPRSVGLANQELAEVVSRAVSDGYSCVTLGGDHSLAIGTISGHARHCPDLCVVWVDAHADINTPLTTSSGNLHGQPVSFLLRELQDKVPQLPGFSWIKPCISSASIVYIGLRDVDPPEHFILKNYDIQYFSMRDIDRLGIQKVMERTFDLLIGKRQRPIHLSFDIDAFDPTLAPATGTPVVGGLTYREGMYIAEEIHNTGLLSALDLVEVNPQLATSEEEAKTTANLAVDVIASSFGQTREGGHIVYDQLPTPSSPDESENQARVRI
Description: in vitro enzyme assay to detect the production of urea directly proportional to the activity of Arginase II. Further: in the data most compounds retested in dose-response had high values. Type of experiment: functional. The note with it: 33.3 µM.

Experiment [6] concerns the target T3, Proteasome subunit beta (Trypanosoma cruzi) (UniProt O96673).
T3 sequence (whole entry): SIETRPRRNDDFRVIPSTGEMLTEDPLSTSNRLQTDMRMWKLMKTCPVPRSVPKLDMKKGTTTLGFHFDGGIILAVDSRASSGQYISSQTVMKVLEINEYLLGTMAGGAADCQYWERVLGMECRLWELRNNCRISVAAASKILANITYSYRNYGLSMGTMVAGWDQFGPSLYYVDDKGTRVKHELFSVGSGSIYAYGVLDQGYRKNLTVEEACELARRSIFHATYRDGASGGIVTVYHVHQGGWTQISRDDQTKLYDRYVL
Description: Trypanosoma cruzi proteasome chymotrypsin-like activity (TcProtChymo) assay. Further: in the data most compounds retested in dose-response had high values. Particulars: 9.37 µM. In kind it is functional.

For the next experiment, the species on record is Homo sapiens. In words: To identify inhibition of the IFN signalling (Jak-Stat) pathway via expression of an eGFP reporter gene under the control of an IFN-stimulated response element (ISRE) containing MxA promoter. In kind it is functional. The note with it: 30 µM. (A reporter such as luciferase makes a cellular process visible.)
Experiment [7] concerns the target T4, Tyrosyl-tRNA synthetase, putative (Trypanosoma cruzi (strain CL Brener)) (UniProt Q4DSP6).
T4 sequence (whole entry): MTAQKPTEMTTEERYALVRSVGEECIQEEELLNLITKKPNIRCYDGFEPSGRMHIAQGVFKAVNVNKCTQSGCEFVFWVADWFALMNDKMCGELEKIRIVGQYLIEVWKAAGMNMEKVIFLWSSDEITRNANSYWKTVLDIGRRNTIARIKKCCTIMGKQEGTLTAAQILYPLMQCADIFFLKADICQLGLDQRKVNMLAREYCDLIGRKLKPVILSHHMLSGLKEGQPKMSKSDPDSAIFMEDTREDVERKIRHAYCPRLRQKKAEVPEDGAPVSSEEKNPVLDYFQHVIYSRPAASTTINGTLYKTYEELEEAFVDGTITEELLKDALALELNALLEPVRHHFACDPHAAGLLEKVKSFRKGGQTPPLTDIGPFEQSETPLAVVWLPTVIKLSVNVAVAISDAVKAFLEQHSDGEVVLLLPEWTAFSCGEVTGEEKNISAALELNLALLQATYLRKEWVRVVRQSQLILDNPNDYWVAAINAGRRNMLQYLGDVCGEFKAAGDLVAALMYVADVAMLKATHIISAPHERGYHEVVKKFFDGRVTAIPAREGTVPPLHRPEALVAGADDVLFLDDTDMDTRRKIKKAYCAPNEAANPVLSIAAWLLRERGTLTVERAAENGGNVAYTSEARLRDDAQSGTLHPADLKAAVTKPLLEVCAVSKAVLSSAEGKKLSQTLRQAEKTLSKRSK
Description: Trypanosoma cruzi tyrosyl tRNA synthetase (TcYRS) _High Tyrosine SOP. Further: in the data most compounds retested in dose-response had high values. Particulars: 30 µM. In kind it is functional.

For experiment [8], the target named is T4, Tyrosyl-tRNA synthetase, putative (Trypanosoma cruzi (strain CL Brener)). In words: Trypanosoma cruzi tyrosyl tRNA synthetase (TcYRS) SOP. Type of experiment: functional. The note with it: 30 µM.
In experiment [9] the target is Chromo domain-containing protein 1 (Saccharomyces cerevisiae (strain ATCC 204508 / S288c) (Baker's yeast)) (UniProt P32657). Description: ScCHD-1 Enzyme Inhibition Assay. Further: in the data most compounds retested in dose-response had high values. Type of experiment: functional. The note with it: 30 µM.

SMILES strings stand for the structures. For some of these results: Measured potencies and affinities stand elsewhere.

Sequence of Sialic acid-binding Ig-like lectin 9 (Homo sapiens) (Q9Y336 whole entry): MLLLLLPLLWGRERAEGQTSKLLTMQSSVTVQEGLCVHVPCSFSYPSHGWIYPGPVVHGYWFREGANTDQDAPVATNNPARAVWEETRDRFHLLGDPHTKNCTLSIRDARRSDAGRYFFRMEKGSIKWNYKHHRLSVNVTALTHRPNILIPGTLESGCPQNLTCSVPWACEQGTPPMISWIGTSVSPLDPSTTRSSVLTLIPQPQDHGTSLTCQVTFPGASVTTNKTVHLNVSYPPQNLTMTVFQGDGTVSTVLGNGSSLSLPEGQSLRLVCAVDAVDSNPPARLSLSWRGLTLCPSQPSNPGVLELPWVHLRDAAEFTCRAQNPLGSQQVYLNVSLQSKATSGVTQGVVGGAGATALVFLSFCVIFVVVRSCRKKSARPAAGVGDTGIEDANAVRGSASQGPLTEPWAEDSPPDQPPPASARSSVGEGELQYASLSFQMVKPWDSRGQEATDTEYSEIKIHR
Sequence of Chromo domain-containing protein 1 (Saccharomyces cerevisiae (strain ATCC 204508 / S288c) (Baker's yeast)) (P32657 whole entry, the tested form may be a part): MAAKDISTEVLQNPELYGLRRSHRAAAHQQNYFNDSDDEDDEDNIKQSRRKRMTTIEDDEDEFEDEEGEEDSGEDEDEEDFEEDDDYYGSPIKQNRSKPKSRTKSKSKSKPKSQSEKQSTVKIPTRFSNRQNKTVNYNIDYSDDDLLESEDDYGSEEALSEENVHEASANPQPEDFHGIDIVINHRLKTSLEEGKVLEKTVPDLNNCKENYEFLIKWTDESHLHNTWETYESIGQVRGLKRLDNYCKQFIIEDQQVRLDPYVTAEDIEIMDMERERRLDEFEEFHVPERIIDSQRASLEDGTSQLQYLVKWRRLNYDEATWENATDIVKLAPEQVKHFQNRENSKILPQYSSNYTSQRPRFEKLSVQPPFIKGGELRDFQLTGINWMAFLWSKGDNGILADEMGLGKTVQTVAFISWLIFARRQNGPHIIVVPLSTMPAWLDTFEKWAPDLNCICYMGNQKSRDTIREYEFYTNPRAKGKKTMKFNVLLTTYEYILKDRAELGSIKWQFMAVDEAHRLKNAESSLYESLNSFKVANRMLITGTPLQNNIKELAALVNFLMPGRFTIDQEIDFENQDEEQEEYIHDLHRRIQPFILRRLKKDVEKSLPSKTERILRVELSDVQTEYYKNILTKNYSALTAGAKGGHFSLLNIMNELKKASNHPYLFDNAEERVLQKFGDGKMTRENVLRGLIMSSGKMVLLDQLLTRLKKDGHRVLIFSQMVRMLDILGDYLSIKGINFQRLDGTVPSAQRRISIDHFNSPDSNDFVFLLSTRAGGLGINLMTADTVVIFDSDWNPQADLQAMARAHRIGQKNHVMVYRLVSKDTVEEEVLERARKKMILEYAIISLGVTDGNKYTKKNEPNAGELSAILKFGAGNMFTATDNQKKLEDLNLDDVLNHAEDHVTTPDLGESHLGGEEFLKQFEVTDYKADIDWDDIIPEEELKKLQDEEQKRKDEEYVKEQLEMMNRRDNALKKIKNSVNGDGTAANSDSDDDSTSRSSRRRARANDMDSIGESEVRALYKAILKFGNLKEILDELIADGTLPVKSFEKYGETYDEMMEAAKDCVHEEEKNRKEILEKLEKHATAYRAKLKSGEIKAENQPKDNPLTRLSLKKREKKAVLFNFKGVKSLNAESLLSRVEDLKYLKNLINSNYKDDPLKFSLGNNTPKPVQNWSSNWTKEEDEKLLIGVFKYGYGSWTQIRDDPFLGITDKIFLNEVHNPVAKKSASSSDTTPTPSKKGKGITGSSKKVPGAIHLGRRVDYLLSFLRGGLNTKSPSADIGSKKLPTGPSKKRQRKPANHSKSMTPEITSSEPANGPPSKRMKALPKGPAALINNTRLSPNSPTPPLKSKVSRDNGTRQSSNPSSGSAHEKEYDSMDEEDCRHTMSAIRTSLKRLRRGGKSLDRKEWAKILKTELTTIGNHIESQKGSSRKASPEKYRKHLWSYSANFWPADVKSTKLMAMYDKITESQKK
Sequence of Protein translocase subunit SecA (Escherichia coli (strain K12)) (P10408 whole entry): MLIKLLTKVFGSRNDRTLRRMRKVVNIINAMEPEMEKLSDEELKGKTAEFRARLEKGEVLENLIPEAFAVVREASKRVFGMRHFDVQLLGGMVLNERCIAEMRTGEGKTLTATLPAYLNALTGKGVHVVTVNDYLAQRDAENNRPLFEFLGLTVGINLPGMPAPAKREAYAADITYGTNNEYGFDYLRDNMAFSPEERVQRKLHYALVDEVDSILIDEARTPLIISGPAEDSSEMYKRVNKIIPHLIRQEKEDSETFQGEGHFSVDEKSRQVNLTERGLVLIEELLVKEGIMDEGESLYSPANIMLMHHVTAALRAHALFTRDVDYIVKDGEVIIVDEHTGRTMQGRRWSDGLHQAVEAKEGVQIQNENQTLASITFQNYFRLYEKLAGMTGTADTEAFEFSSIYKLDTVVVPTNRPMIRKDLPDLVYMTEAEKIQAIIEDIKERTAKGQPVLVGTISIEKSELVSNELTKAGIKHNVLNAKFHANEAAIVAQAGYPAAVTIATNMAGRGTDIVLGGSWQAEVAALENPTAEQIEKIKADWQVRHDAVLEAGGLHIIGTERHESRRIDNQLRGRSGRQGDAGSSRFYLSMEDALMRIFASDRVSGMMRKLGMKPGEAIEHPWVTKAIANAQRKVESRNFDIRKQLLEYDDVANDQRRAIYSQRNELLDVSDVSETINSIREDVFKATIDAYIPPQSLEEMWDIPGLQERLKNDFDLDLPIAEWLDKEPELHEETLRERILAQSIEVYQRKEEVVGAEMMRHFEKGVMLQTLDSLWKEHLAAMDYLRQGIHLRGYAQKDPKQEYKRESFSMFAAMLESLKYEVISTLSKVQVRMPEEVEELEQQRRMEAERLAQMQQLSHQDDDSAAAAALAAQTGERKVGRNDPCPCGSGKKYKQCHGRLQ

As to `Cc1ccsc1C(=O)N1C[C@@H]2CN(Cc3ccoc3)CCO[C@@H]2C1`, the Percent Effect in experiment [1] is 1.09%; in [2], 18.9%; in [3] it was 1.36%; in [4], -11.6%; with Trypanosoma cruzi, 5.18%; in experiment [5] it was 9.87%. In addition, the Percent Effect in [6] is 12.7%; in the experiment filed under Homo sapiens it was -6.4%; in experiment [7], 6.49%; in experiment [8], 15.4%; in experiment [9], -1.54%.

On to `CC(C)c1noc(CN2CCC3(CCCO3)CCC2=O)n1` (stereo unspecified), for which the Percent Effect in experiment [1] is -8.4%; in experiment [2] it was 2.67%; in experiment [3], 0.336%; in experiment [4], -1.54%; with Trypanosoma cruzi it was -3.8%; in experiment [5], -0.521%. The Percent Effect was 2.27% in experiment [6]; 25.6% in the experiment filed under Homo sapiens; 1.64% in experiment [7]; 6.17% in [8]; -6.74% in experiment [9].

`O=C(CCc1cccnc1)N1CCCC(n2cncn2)C1` (stereo unspecified): the Percent Effect is -2.09% in experiment [1]; 0% in [2]; 4.67% in experiment [3]; 4.06% in [4]; 2.74% in the experiment with Trypanosoma cruzi; 0.76% in experiment [5]. The Percent Effect is -1.23% in experiment [6]; -1.71% in the experiment filed under Homo sapiens; 2.46% in [7]; -1.27% in experiment [8]; -1.28% in [9].

Turning to `CN(CCO)C(=O)c1coc(CN2CCN(c3ccccc3F)CC2)n1`, the Percent Effect is -2.04% in experiment [1]; 13.3% in experiment [2]; -1.48% in [3]; 17.7% in experiment [4]; -0.0974% in the experiment with Trypanosoma cruzi; 49.5% in experiment [5]. In addition, the Percent Effect came out at 20.2% in [6]; 11.4% in the experiment filed under Homo sapiens; 6.01% in experiment [7]; 21% in experiment [8]; 97.1% in experiment [9].

Turning to `CC(C)N1CCOCC2(CN(Cc3nccs3)CCO2)C1` (stereo unspecified), the Percent Effect in [1] was -5.04%; in experiment [2], 20.8%; in [3], -4.7%; in experiment [4], -3.15%; in the experiment with Trypanosoma cruzi, 2.66%; in experiment [5], 0.645%. The Percent Effect in experiment [6] was 16.7%; in the experiment listed under Homo sapiens, 3.46%; in [7], 9.52%; in [8], 14.1%; in experiment [9], -7.32%.

For the compound `CC(=O)N1CCN(C(=O)CCOc2ccc(C(C)C)cc2)CC1`, the Percent Effect in experiment [1] was -2.33%; in experiment [2], 7.89%; in [3] it was 5.03%; in [4] it was 10.9%; in the experiment on Trypanosoma cruzi, -2.26%; in experiment [5] it was 2.3%. The Percent Effect is 14.4% in experiment [6]; 0.908% in the experiment listed under Homo sapiens; 5.39% in experiment [7]; 4.88% in [8]; -1.04% in [9].

For `CNC(=O)[C@H]1C[C@@H]2CN(S(=O)(=O)c3ccccc3)C[C@@H]2N1C(C)=O`, the Percent Effect was -5.14% in experiment [1]; 7.79% in experiment [2]; 3.54% in experiment [3]; 8.79% in experiment [4]; 8.95% with Trypanosoma cruzi; 1.38% in [5]. Moreover, the Percent Effect in experiment [6] is 8.32%; in the experiment filed under Homo sapiens it was 18.1%; in experiment [7], 5.38%; in experiment [8], 11.1%; in [9] it was 1.18%.

As to `FC(F)(F)Cc1noc(CN2CCCC2c2noc(C3CC3)n2)n1` (stereo unspecified), the Percent Effect in experiment [1] was -1.65%; in experiment [2], 13.5%; in experiment [3], -5.95%; in experiment [4], 4.29%; in the experiment with Trypanosoma cruzi, 4.06%; in experiment [5], -10.8%. The Percent Effect in experiment [6] was 5.59%; in the experiment listed under Homo sapiens, 7.37%; in experiment [7], 7.39%; in experiment [8], 23.5%; in [9], -9.28%.

In the case of `c1cnc2c(c1)cc(C1CCOCC1)n2CCN1CCOCC1`, the Percent Effect in experiment [1] is -3.29%; in experiment [2] it was 14.9%; in experiment [3] it was 13.1%; in [4] it was -5.49%; in the experiment with Trypanosoma cruzi it was 0.79%; in [5], -1.62%. Also, the Percent Effect is 12.5% in experiment [6]; 4.82% in the experiment listed under Homo sapiens; 3.23% in experiment [7]; 11.7% in experiment [8]; -12.6% in experiment [9].

As for `CCCc1n[nH]c(C2CN(C(=O)CCCn3cccn3)CCO2)n1` (stereo unspecified), the Percent Effect in experiment [1] was -4.8%; in experiment [2], -4.17%; in [3] it was -0.0148%; in experiment [4], -2.33%; in the experiment with Trypanosoma cruzi, -2.82%; in experiment [5], -0.883%. Besides, the Percent Effect in experiment [6] was 7.89%; in the experiment filed under Homo sapiens, -2.8%; in [7] it was -1.05%; in experiment [8] it was -2.56%; in experiment [9], 5.04%.

For `COc1cccc2c1OCC(C(=O)N(C)CCCc1cnn(C)c1)C2` (stereo unspecified), the Percent Effect in experiment [1] was -3.02%; in [2], 0%; in experiment [3], -14.1%; in experiment [4], -2.21%; in the experiment with Trypanosoma cruzi, -6.27%; in experiment [5], 3.64%. Moreover, the Percent Effect in experiment [6] was 4.79%; in the experiment listed under Homo sapiens, 12.6%; in experiment [7] it was 0%; in experiment [8] it was 7.5%; in [9] it was -4.59%.

Source of the values: ChEMBL document CHEMBL3988442, “University of Dundee, Small-Polar-MMV Screening Library” (2021).
